Reference: PubChem BioAssay AID1159580 (chemical genetic matrix, 2015)
The whole screen tested about 5,500 compounds, of which about 2,000 (36%) were called active. Inconclusive results (about 18%) are left out. Cut-off read from the data, not from the text of the source: active = normalized growth mostly below about 0.91 (no sharp cut-off); inconclusive = no clear call, values can overlap the other calls; inactive = mostly above about 0.92. The list shows a part of the results.

Assay: chemical genetic growth profiling, strain panel (AID 1159580);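 note: tested at 20 µM; growth read once vehicle control cultures reached saturation at 30 °C; 1 = growth at the plate median or of vehicle wells; lower values mean less growth of the strain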
Details: growth OD

Measured: normalized growth

Nc1ncnc2c1ncn2[C@@H]1O[C@H](CO)[C@@H](O)[C@@H]1O
inactive: S. cerevisiae deletion strains, locus YJR075W, strain HOC1, stronger effect = lower value 1.02 | S. cerevisiae deletion strains, locus YKL009W, strain mrt4, stronger effect = lower value 1.08 | S. cerevisiae deletion strains, locus YKL068W, stronger effect = lower value 1.01 | S. cerevisiae deletion strains, locus YKL085W, strain MDH1 (second series), stronger effect = lower value 1 | S. cerevisiae deletion strains, locus YKL085W, strain MDH1, stronger effect = lower value 1 | S. cerevisiae deletion strains, locus YKL160W, strain elf1, stronger effect = lower value 1 | S. cerevisiae deletion strains, locus YKL190W, strain CNB1, stronger effect = lower value 0.996 | S. cerevisiae deletion strains, locus YKR001C, strain vps1, stronger effect = lower value 1.04 | S. cerevisiae deletion strains, locus YKR026C, strain gcn3, stronger effect = lower value 1.01 | S. cerevisiae deletion strains, locus YKR091W, strain srl3, stronger effect = lower value 1.01 | S. cerevisiae deletion strains, locus YLL001W, strain dnm1, stronger effect = lower value 1.02 | S. cerevisiae deletion strains, locus YLL026W, stronger effect = lower value 1 | S. cerevisiae deletion strains, locus YLL041C, strain sdh2, stronger effect = lower value 1.01 | S. cerevisiae deletion strains, locus YLR027C, strain aat2, stronger effect = lower value 1.01 | S. cerevisiae deletion strains, locus YLR039C, strain RIC1, stronger effect = lower value 1.02 | S. cerevisiae deletion strains, locus YLR058C, strain SHM2, stronger effect = lower value 1.01 | S. cerevisiae deletion strains, locus YLR102C, strain apc9, stronger effect = lower value 1.02 | S. cerevisiae deletion strains, locus YLR113W, strain HOG1, stronger effect = lower value 1 | S. cerevisiae deletion strains, locus YLR221C, strain rsa3, stronger effect = lower value 1.01 | S. cerevisiae deletion strains, locus YLR258W, strain gsy2, stronger effect = lower value 1.01 | S. cerevisiae deletion strains, locus YLR262C, strain YPT6 (second series), stronger effect = lower value 1.03 | S. cerevisiae deletion strains, locus YLR262C, strain YPT6, stronger effect = lower value 1.03 | S. cerevisiae deletion strains, locus YLR268W, strain sec22, stronger effect = lower value 1.04 | S. cerevisiae deletion strains, locus YLR320W, strain mms22, stronger effect = lower value 1 | S. cerevisiae deletion strains, locus YLR330W, strain CHS5, stronger effect = lower value 1.01 | S. cerevisiae deletion strains, locus YLR342W, strain FKS1 (second series), stronger effect = lower value 0.989 | S. cerevisiae deletion strains, locus YLR342W, strain FKS1, stronger effect = lower value 1.01 | S. cerevisiae deletion strains, locus YLR357W, strain rsc2, stronger effect = lower value 1.04 | S. cerevisiae deletion strains, locus YLR370C, strain arc18, stronger effect = lower value 1.02 | S. cerevisiae deletion strains, locus YLR371W, strain rom2, stronger effect = lower value 1.02 | S. cerevisiae deletion strains, locus YLR384C, strain iki3, stronger effect = lower value 1.01 | S. cerevisiae deletion strains, locus YLR418C, strain cdc73, stronger effect = lower value 1.05 | S. cerevisiae deletion strains, locus YML016C, strain PPZ1, stronger effect = lower value 1.01 | S. cerevisiae deletion strains, locus YML032C, strain rad52, stronger effect = lower value 1.03 | S. cerevisiae deletion strains, locus YML120C, strain ndi1, stronger effect = lower value 1.01 | S. cerevisiae deletion strains, locus YML124C, strain tub3, stronger effect = lower value 1.03 | S. cerevisiae deletion strains, locus YMR058W, strain fet3, stronger effect = lower value 1.02 | S. cerevisiae deletion strains, locus YMR078C, strain ctf18, stronger effect = lower value 1.03 | S. cerevisiae deletion strains, locus YMR125W, strain sto1, stronger effect = lower value 1.01 | S. cerevisiae deletion strains, locus YMR129W, stronger effect = lower value 1.01 | S. cerevisiae deletion strains, locus YMR205C, strain PFK2, stronger effect = lower value 1.03 | S. cerevisiae deletion strains, locus YMR223W, strain ubp8, stronger effect = lower value 1.03 | S. cerevisiae deletion strains, locus YMR231W, strain pep5, stronger effect = lower value 1.01 | S. cerevisiae deletion strains, locus YMR263W, strain SAP30, stronger effect = lower value 1.01 | S. cerevisiae deletion strains, locus YMR307W, strain GAS1, stronger effect = lower value 1.01 | S. cerevisiae deletion strains, locus YNL067W, strain RPL9B, stronger effect = lower value 1.01 | S. cerevisiae deletion strains, locus YNL071W, strain lat1, stronger effect = lower value 1.02 | S. cerevisiae deletion strains, locus YNL128W, strain TEP1, stronger effect = lower value 1.02 | S. cerevisiae deletion strains, locus YNL153C, strain GIM3, stronger effect = lower value 1.01 | S. cerevisiae deletion strains, locus YNL183C, strain NPR1, stronger effect = lower value 0.952 | S. cerevisiae deletion strains, locus YNL209W, strain ssb2, stronger effect = lower value 1.01 | S. cerevisiae deletion strains, locus YNL233W, strain BNI4, stronger effect = lower value 1.02 | S. cerevisiae deletion strains, locus YNL248C, strain rpa49, stronger effect = lower value 1.01 | S. cerevisiae deletion strains, locus YNL250W, strain rad50, stronger effect = lower value 1.03 | S. cerevisiae deletion strains, locus YNL271C, strain bni1, stronger effect = lower value 1.03 | S. cerevisiae deletion strains, locus YNL298W, strain CLA4, stronger effect = lower value 1.02 | S. cerevisiae deletion strains, locus YNL307C, strain MCK1, stronger effect = lower value 1.03 | S. cerevisiae deletion strains, locus YNL322C, strain KRE1 (second series), stronger effect = lower value 1.02 | S. cerevisiae deletion strains, locus YNL322C, strain KRE1, stronger effect = lower value 1.01 | S. cerevisiae deletion strains, locus YNR049C, strain mso1, stronger effect = lower value 1.02 | S. cerevisiae deletion strains, locus YNR052C, strain pop2, stronger effect = lower value 1.03 | S. cerevisiae deletion strains, locus YOL006C, strain TOP1, stronger effect = lower value 1.06 | S. cerevisiae deletion strains, locus YOL012C, strain htz1 1.2 | S. cerevisiae deletion strains, locus YOL147C, strain pex11, stronger effect = lower value 1.03 | S. cerevisiae deletion strains, locus YOR001W, strain rrp6, stronger effect = lower value 1.02 | S. cerevisiae deletion strains, locus YOR061W, strain CKA2, stronger effect = lower value 1.02 | S. cerevisiae deletion strains, locus YOR069W, strain VPS5, stronger effect = lower value 1 | S. cerevisiae deletion strains, locus YOR070C, strain gyp1, stronger effect = lower value 1.02 | S. cerevisiae deletion strains, locus YOR080W, strain dia2, stronger effect = lower value 1 | S. cerevisiae deletion strains, locus YOR083W, strain WHI5, stronger effect = lower value 1.01 | S. cerevisiae deletion strains, locus YOR106W, strain vam3, stronger effect = lower value 1.01 | S. cerevisiae deletion strains, locus YOR136W, strain idh2, stronger effect = lower value 1.03 | S. cerevisiae deletion strains, locus YOR144C, strain elg1, stronger effect = lower value 1.03 | S. cerevisiae deletion strains, locus YOR184W, strain ser1, stronger effect = lower value 1.05 | S. cerevisiae deletion strains, locus YOR231W, strain MKK1, stronger effect = lower value 0.981 | S. cerevisiae deletion strains, locus YOR265W, strain rbl2, stronger effect = lower value 1 | S. cerevisiae deletion strains, locus YOR270C, strain vph1, stronger effect = lower value 1.06 | S. cerevisiae deletion strains, locus YOR290C, strain snf2, stronger effect = lower value 1.03 | S. cerevisiae deletion strains, locus YOR316C, strain cot1, stronger effect = lower value 1.03 | S. cerevisiae deletion strains, locus YPL051W, strain arl3, stronger effect = lower value 1.01 | S. cerevisiae deletion strains, locus YPL055C, strain LGE1, stronger effect = lower value 1.04 | S. cerevisiae deletion strains, locus YPL078C, strain atp4, stronger effect = lower value 1.02 | S. cerevisiae deletion strains, locus YPL106C, strain sse1, stronger effect = lower value 1.02 | S. cerevisiae deletion strains, locus YPL240C, strain hsp82, stronger effect = lower value 1.03 | S. cerevisiae deletion strains, locus YPL241C, strain CIN2, stronger effect = lower value 1 | S. cerevisiae deletion strains, locus YPL256C, strain CLN2, stronger effect = lower value 0.963 | S. cerevisiae deletion strains, locus YPR119W, strain clb2, stronger effect = lower value 1.03 | S. cerevisiae deletion strains, locus YPR141C, strain kar3, stronger effect = lower value 1.03 | S. cerevisiae deletion strains, locus YPR163C, strain tif3, stronger effect = lower value 1.04 | S. cerevisiae deletion strains, locus YPR167C, strain met16, stronger effect = lower value 1.03 | S. cerevisiae deletion strains, strain wtn01, stronger effect = lower value 1.02 | S. cerevisiae strains, strain wild type, stronger effect = lower value 1.01
